HT1080-NT tox: qHTS for induction of synthetic lethality in tumor cells producing 2HG: qHTS for the HT-1080-NT fibrosarcoma cell line; 1.6% of 360,000 active; Potency, µM (titrated, usually from 46.1 µM), for inactives: at the highest dose activity, negative = less viability, usual class: cytotoxic; HT-1080-NT fibrosarcoma viability, CellTiter-Glo ATP luminescence, 48 h;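 also: NT is the 2HG producing partner of a matched IDH1 knockdown line; potency is read from the fitted curve at half-maximal effect; 0% = DMSO-treated cells and -100% = media-only wells without cells; nearly all actives have a fitted effect of over 55% in size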
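Compounds were tested in concentration-response format on HT-1080-NT cells for 48 hours at 37 degrees C. Cell viability came from CellTiter-Glo luminescence; curves were classified by r2, response magnitude and activity.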
HT1080 IDH1KD tx: qHTS for induction of synthetic lethality in tumor cells producing 2HG: qHTS for the HT-1080-IDH1KD cell line. HT-1080 IDH1 knockdown viability, ATP luminescence, 48 h. Potency, µM (top dose mostly 46.1 µM), for inactives: top-dose activity, negative = toxicity, usual class: cytotoxic. 2% of 360,000 active. AID 686971, 2013;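 also: potency is read from the fitted curve at half-maximal effect; 0% = DMSO wells and -100% = cell-free medium wells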
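% activity derives from luminescence (CellTiter-Glo), normalised to DMSO and no-cell wells. HT-1080-IDH1KD cells, 750/well, had 48 h compound exposure at 37 °C.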
ELG1 DNA repair: qHTS screen for small molecules that inhibit ELG1-dependent DNA repair in human embryonic kidney (HEK293T) cells expressing luciferase-tagged ELG1 | HEK293T ELG1-luciferase reporter, luminescence, 16 h; DNA damage induced by 5-fluorouridine | Potency, µM (doses to about 46.1 µM), without a hit: top-dose activity change, negative = inhibition, actives largely listed as inhibitors | 2.3% of 330,000 active; also: potency is read from the fitted curve at half-maximal effect; nearly all actives have a fitted effect of over 55% in size
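Quantitative HTS, concentration-response format. 2,000 cells/well co-treated with 5-fluorouridine and compound, 16 hr in 5% CO2 at 37 °C; ONE-Glo luminescence read after 30 min.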
IL-1B inflam inh: qHTS for Inhibitors of Inflammasome Signaling: IL-1-beta AlphaLISA Primary Screen; THP-1 LPS/ATP IL-1B secretion, AlphaLISA, 16 h; active compounds read low; activity change, % at 57.5 µM; 4.7% of 360,000 active; in the data active = activity change below about -50%; inconclusive = mostly about -30% to -49%
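Secreted IL-1B measured by AlphaLISA bead assay after 16 h compound exposure of THP-1 cells; compounds (final up to 57.5 uM) added 1 h before LPS (250 ng/mL) and ATP (1.25 mM) stimulation; lower signal means less secretion.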
DT40 TDP1 CPT: qHTS for Inhibitors of human tyrosyl-DNA phosphodiesterase 1 (TDP1): qHTS in cells in presence of CPT; Potency, µM (doses to about 46.2 µM), inactives show at the top dose activity change, negative = growth inhibition, usual class: inhibitors; AID 686979, 2013; chicken DT40 Tdp1-/-;hTDP1 cells + 20 nM CPT, ATP luminescence, 48 h; 12% of 420,000 active; also: potency is read from the fitted curve at half-maximal effect; nearly all actives have a fitted effect of over 55% in size
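Chicken DT40 Tdp1-/- cells complemented with human TDP1, 400 cells/well, exposed to compounds plus 20 nM camptothecin for at least 48 h at 37 C; viability read as ATP content by CellTiter-Glo luminescence.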
TDP1 cell noCPT: qHTS for Inhibitors of human tyrosyl-DNA phosphodiesterase 1 (TDP1): qHTS in cells in absence of CPT; DT40 Tdp1-/- hTDP1 cells, no CPT, ATP luminescence, 48 h; Potency, µM (titrated, usually from 46.2 µM), for the others: at the top dose activity change, negative = growth inhibition, most hits filed as inhibitors; 15% of 420,000 active; AID 686978, 2013; also: potency is read from the fitted curve at half-maximal effect; nearly all actives have a fitted effect of over 55% in size
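Camptothecin absent (DMSO only). Human TDP1-complemented DT40 knockout cells, 400 cells/well, 37 °C for minimum 48 hr; ATP measured via CellTiter-Glo, 30 min dark incubation, luminescence.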
An asterisk follows results filed as active; u = inconclusive; x = no result given; [ ] = dose if it differs, or a comment. Shown are actives, neighbours in structure and some others; about 19% of the full set was active somewhere. Unless noted, calls follow the shape of the dose curve; as a rule, active = well fitted curve in the direction sought with a large enough effect; inconclusive = small, poorly fitted or top-dose-only effect, or another doubt; inactive = no such curve, though single readings can be large; an effect the other way counts as inactive or inconclusive. Unless noted, % is scaled to controls: 0 for no effect and ±100 for the full control effect.

SMILES | HT1080-NT tox | HT1080 IDH1KD tx | ELG1 DNA repair | IL-1B inflam inh | DT40 TDP1 CPT | TDP1 cell noCPT
Cc1ccccc1OCCOC(=O)c1c(-c2ccccc2)noc1C | 7.3µM* | 5.8µM* | u | 64 | 7.3µM* | 18µM*
Cc1cccc(N(C)C(=O)c2cnn(-c3ccccc3)c2C)c1 | 2% | 1% | 6% | -1 | 2% | u
O=C(NCc1ccco1)c1cc(-c2ccc(Cl)cc2)on1 | -5% | 4% | u | 0 | -20% | -18%
CCSc1nsc(NC(=O)Nc2ccccc2Cl)n1 | u | -18% | x | -78* | u | 15µM*
CCC(C(=O)N1CCCCCC1)n1nc(C)n2c(cc3occc32)c1=O (stereo not given) | -5% | -1% | 24% | -6 | -18% | 0%
COc1cc(C(=O)NC(=S)NCc2ccncc2)cc(OC)c1OC | -2% | 1% | x | -26 | u | 21µM*
COc1cc2nc(N3CCOCC3)nc(NC3CC3)c2cc1OC | 1% | 0% | x | x | 13µM* | 13µM*
CCCCN(C(=O)NCCCCCCNC(=O)N(CCCC)C1CCS(=O)(=O)C1)C1CCS(=O)(=O)C1 (stereo not given) | -2% | 11% | 7% | 11 | 2% | 4%
Cn1cc(Cc2ccccc2)c(=O)c(Cc2ccccc2)c1 | 8% | 12% | x | -7 | -21% | -1%
CCn1cc(Cl)c(C(=O)Nc2cccc(C(F)(F)F)c2)n1 | -13% | -20% | 10% | -64* | 31% | -2%
Cc1cc(C#N)c(C)n1-c1cc(S(=O)(=O)N2CCOCC2)ccc1N1CCCC1 | -2% | -5% | x | -9 | 16µM* | 15µM*
CCOc1cc(N2CCOCC2)c(OCC)cc1NC(=O)c1ccc(OC(C)C)cc1 | 2% | -2% | u | 7 | u | 21µM*
CCN(CC)c1ccc(NC(=O)c2cc3c(=O)n4cccc(C)c4nc3n2C)c(C)c1 | x | x | x | x | -22% | u
O=C1N/C(=N/O)S/C1=C/c1cccc([N+](=O)[O-])c1 | -21% | -23% | u | -15 | 10% | -5%
CCOCCn1c(SCc2ccc(C)cc2)nc2c1c(=O)[nH]c(=O)n2C | 13% | 0% | u | 23 | 13µM* | u
COCCn1c(CN2CCN(c3ccccc3)CC2)nc2c1c(=O)n(C)c(=O)n2C | -3% | 2% | x | 16 | 10µM* | 10µM*
O=C1CN(C(=O)c2cccc(Br)c2)c2ccccc2N1 | 15µM* | u | -13% | 21 | 15µM* | 12µM*
Cn1c(=O)[nH]c(=O)c2c1nc(N/N=C/c1cccnc1)n2Cc1ccc(Cl)cc1 | -3% | -5% | 0% | 38 | 3% | 6%
COc1ccccc1N(C)S(=O)(=O)c1ccc(C(=O)NCc2ccc3c(c2)OCO3)cc1 | -20% | -2% | u | 1 | -14% | 23µM*
OC(c1ccccc1)(c1nc(-c2cccc(C(F)(F)F)c2)cs1)C(F)(F)F (stereo not given) | 23µM* | 16µM* | x | -30 | u | u
COc1ccc(NC(=O)Cn2c(SCc3ccc(F)cc3)nc3cccnc32)c(OC)c1 | x | x | x | x | u | 21µM*
CCC1=NN(C(=O)C(=O)Nc2ccc(Br)cc2)C(O)(C(F)(F)F)C1 (stereo not given) | 21µM* | u | -10% | 44 | -12% | -3%
COc1cc2c(cc1O)CCN(C(=O)c1ccco1)C2C (stereo not given) | -3% | -1% | 5% | -6 | -29% | u
CCOC(=O)C1=C(CC)Nc2ccccc2N=C1NC(=O)c1ccc(C)c(S(=O)(=O)N2CCOCC2)c1 | -2% | 6% | u | -10 | 16µM* | u
Cc1c(C(=O)NC2CCCCCC2)sc2ncnc(NCC3CCCO3)c12 (stereo not given) | x | x | x | x | -4%[9.04 µM] | u
SMILES | HT1080-NT tox | HT1080 IDH1KD tx | ELG1 DNA repair | IL-1B inflam inh | DT40 TDP1 CPT | TDP1 cell noCPT
CS(=O)(=O)N(CC(=O)NCCc1ccccc1)c1cc(C(F)(F)F)ccc1Cl | x | x | x | x | -27% | -29%
Cc1ccc2sc(N(Cc3cccnc3)C(=O)CCS(=O)(=O)c3ccccc3)nc2c1C | x | x | x | x | 5.8µM* | 6.5µM*
C[C@@H]1CN([C@@H](C)CO)C(=O)c2cc(NC(=O)Nc3cccc4ccccc34)ccc2O[C@@H](C)CCCCO[C@H]1CN(C)C(=O)c1ccccc1 | 5% | -3% | x | 37 | u | 21µM*
O=[N+]([O-])c1ccc(NCCNc2ccc([N+](=O)[O-])cc2)cc1 | 14% | 23% | x | -5 | -19% | 16%
CCOc1ccc(NC(=O)Cn2cnc3c(oc4ccccc43)c2=O)cc1 | x | x | x | x | 2% | -6%
CNc1cccnc1C=NNC(N)=S | -17% | u | x | 80 | 1.2µM* | 0.92µM*
c1ccc(-c2n[nH]c(-c3ccccn3)n2)nc1 | -6% | u | u | -10 | u | -19%
COC(=O)[C@@]12CCCN1[C@H](c1ccc(-c3ccc(OC)cc3)c(OC)c1)[C@H]1C(=O)N(C)C(=O)[C@H]12 | 0% | 10% | -19% | -1 | u | u
CC(=O)[C@@H]1[C@@H](C(=O)c2ccccc2)[C@]2(C(=O)Nc3ccccc32)[C@H]2C=Cc3cc(F)ccc3N12 | -25% | -18% | 0% | 0 | 23µM* | 18µM*
CCOC(=O)c1c(NC(=O)C(=O)N/N=C/c2ccccc2O)sc2c1CCCCC2 | u | u | u | 40 | 2.9µM* | 3.3µM*
COC(=O)c1cc(NC(=O)c2cccc([N+](=O)[O-])c2C)ccc1Cl | u | -4% | 16% | -17 | -24% | 16µM*
C=CCNC(=O)C1CCN(c2ccc(S(=O)(=O)N3CCOCC3)cc2Cl)CC1 | 0% | -3% | u | 21 | -9% | -29%
CC1(CO)CCCC1NCCNC1CCCC1(C)CO (stereo not given) | 0% | 3% | x | 10 | 2% | 0%
O=C(Nc1c(-c2ccc(F)cc2)nc2ccccn12)c1ccccc1F | x | x | x | x | -21% | u
CC(C)(C)OC(=O)NCCCC[C@H](NC(=O)c1[nH]cnc1C(=O)Nc1ccc(Cl)cc1)C(=O)OC(C)(C)C | u | u | u | -58* | u | 16µM*

Source: PubChem BioAssay (National Center for Advancing Translational Sciences (NCATS))
